Consider 40 molecules from PubChem BioAssay (NCI).

Structures are written as SMILES. About 83,000 compounds went through this panel and 20% of them were active in at least one assay; those are over-represented in the sample as a whole.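 Results are percent growth after 48 hours of single-concentration exposure. 100 means growth as in untreated cells, lower positive values show inhibition; negative values down to -100 show cell death.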 A number with no mark means an inactive call. The source made the active and inactive calls. Rule for the calls: active = growth percent below 10; inactive = the rest.

The assay deals with HL-60(TB) leukemia. Briefly: NCI-60 one-dose screen, 48 h (100 = growth as untreated, 0 = no growth, -100 = all killed). As to conditions: 10 µM unless noted.
`CC1CC(C)(C)OB(OC(C)CC(C)(C)OB2OC(C)CC(C)(C)O2)O1` (stereo not given): the growth was 103%.

Take `CCN(c1ccc(Cl)cc1)c1nc(-c2ccc([N+](=O)[O-])cc2)cs1`: the growth was 96.1%.

In the case of `COc1cc(/C=C(/C)C[N+](=O)[O-])ccc1O`, the growth was 71.5%.

`C=CCOc1ccc(/C(Cl)=N/N=C(\Cl)c2cc(OC)c(OC)c(OC)c2)cc1`: the growth was 39.6%.

On to `Fc1cc(F)cc(C(c2c[nH]c3ccccc23)c2c[nH]c3ccccc23)c1`, for which the growth was 147%.

In the case of `COc1cnc2c(c1)C(=O)c1c-2n(CCCN2CCCC2)c(=O)c2cc(Cl)ccc12`, the growth is 27.9%.

As for `c1ccc([P+](CCCc2n(Cc3ccc4ccccc4c3)c3ccccc3[n+]2Cc2ccc3ccccc3c2)(c2ccccc2)c2ccccc2)cc1`, the growth was 22.6%.

Turning to `COc1cc(NCCCCCNC(C)(C)C)c2ncccc2c1`, the growth was 128%.

Regarding `Nc1c(C(=O)O)cc(Cl)cc1[N+](=O)[O-]`, the growth was 73.7%.

For `N=C(N)c1nn(C2OC(CO)C(O)C2O)c2nc[nH]c(=O)c12` (stereo not given), the growth was -25.2% (active).

For the molecule `O=C1/C(=C/c2ccc([N+](=O)[O-])o2)Oc2ccc(Br)cc21`, the growth is 43.2%.

On to `COc1ccc(S(=O)(=O)N2CCN(C)CC2)cc1NC(=O)c1[nH]c(C)c2c1CCCCC2=O`, for which the growth was 8.16% (active).

With `COc1ccc(S(=O)(=O)n2cc(C(=O)C(=O)Nc3ccncc3)c3ccccc32)cc1F`, the growth was -46.4% (active).

For `C[n+]1cccc(CC(=O)NO)c1`, the growth is 94.7%.

For the molecule `c1cn2cc(-c3ccc4ncn(C5CCCCC5)c4c3)nc(-c3ccc4c(c3)ncn4C3CCCCC3)c2n1`, the growth was -42.2% (active).

As to `CCOC(=O)CSc1c(-c2ccccc2)c2cc(Cl)ccc2[nH]c1=O`, the growth is 84.7%.

For `C=C(CN=[N+]=[N-])[C@@H]1CC[C@]2(C)[C@H](CC[C@@H]3[C@H]4[C@H]5OC(=O)[C@@]4(CCC5(C)C)CC[C@]32C)[C@@]1(C)CCC#N`, the growth is 22.7% [100 µM].

Regarding `COc1ccc(C2NN=C3c4ccccc4CCC32)cc1` (stereo not given), the growth is 40.7%.

As to `C/C(=N/Nc1nc2ccccc2n1C)c1ccccn1`, the growth is -19% (active).

As to `CCOC(=O)C1C(C(=O)OCC)C2C(=O)C3C(C(=O)OCC)C(C(=O)OCC)C3C(=O)C12` (stereo not given), the growth was 96.7%.

`CCCCN(CCCC)C(=O)CC`: the growth was 97.3%.

In the case of `O=C1C=CC2(O)OC(c3ccccc3)CC(=O)C2=C1O` (stereo not given), the growth is 50.5%.

`S=c1nc(-c2ccccn2)c(-c2ccccn2)n[nH]1`: the growth is 92.8%.

With `O=S(=O)(O)C(C(I)I)S(=O)(=O)O`, the growth was 109%.

In the case of `COc1cc(/C=N/NC(=O)c2cnn3c2NC(c2ccccc2)C3)ccc1Oc1ccccc1` (stereo not given), the growth is 14.3%.

Turning to `COc1ccc2cc1Oc1ccc(cc1)C[C@H]1c3cc(c(OC)cc3CCN1C)Oc1c(OC)c(OC)cc3c1[C@H](C2)N(C)CC3`, the growth is 29.8%.

Take `O=C1c2cccc(NCCN=Cc3ccccc3O)c2C(=O)c2c(NCCN=Cc3ccccc3O)cccc21`: the growth was 31.6%.

Turning to `O=[N+]([O-])c1ccc(C2CC(c3ccccc3)=Nc3ccccc3S2)cc1` (stereo not given), the growth was 36.1%.

In the case of `CCOC(=O)c1c2c(n3cccc(Cl)c13)C(=O)c1ncccc1C2=O`, the growth was 34%.

For the molecule `CCOC(=O)/C(C#N)=C\c1c[nH]c2ccccc12`, the growth is 104%.

On to `O=C(N/N=C\c1c(O)ccc2ccccc12)C1CC1`, for which the growth is 1.22% (active).

Take `O=S(Nc1ccccc1)c1ccc(Cl)cc1` (stereo not given): the growth is 90.8%.

As for `O=C1OCC2=C1C(c1cccc(F)c1)c1cc3c(cc1N2CCO)OCCO3` (stereo not given), the growth is -34.5% (active).

For the molecule `COc1ccc(C(=O)c2nc3ccccc3n2CC(=O)c2ccc(F)cc2)cc1`, the growth was 79.5%.

For `CCCCCCc1nc2nc(Cl)c(Cl)nc2[nH]1`, the growth is 39.6%.

On to `CN(C)CC1CCCCCC(CN(C)C)C1=O` (stereo not given), for which the growth was 26%.

In the case of `Cc1cc(Cl)c2c(N(C)C)cccc2n1`, the growth was 97.3%.

Consider `CCCOC(=O)N[C@H]1CCc2c(Cl)c(OC)c(OC)c(OC)c2-c2ccc(SC)c(=O)cc21`, for which the growth is -36% (active).

With `NS(=O)(=O)c1ccc(CCN2C(=O)/C(=C\c3ccc(Cl)cc3)C=C2c2ccc3ccccc3c2)cc1`, the growth is 99.5%.

On to `O=S1(=O)CCC(N(/N=C/c2ccco2)c2ccccc2)C1` (stereo not given), for which the growth was 100%.
